Experimental data published in PubChem BioAssay AID504374 (National Center for Advancing Translational Sciences (NCATS), 2011).
About 100 (6.7%) of roughly 1,500 compounds were called active. Roughly 7% stayed inconclusive and do not appear here. Calls follow the shape of the dose curve; as a rule, active = well fitted inhibition curve with a large enough effect; inconclusive = small, poorly fitted or top-dose-only effect, or effect the other way; inactive = flat fitted curve, though single readings scatter. What follows is part of a selection rich in actives, with near analogues and random picks from the rest.

Target: Runt-related transcription factor 1 (Homo sapiens) + Core-binding factor subunit beta (Homo sapiens) (UniProt Q01196+Q13951)
Assay: qHTS Assay for Compounds Blocking the Interaction Between CBF-beta and RUNX1 for the Treatment of Acute Myeloid Leukemia: Hit Validation; also: nearly all actives have a fitted effect of over 60% in size
Settings: AlphaScreen CBFb-His/RUNX1-biotin binding; series mostly up to 59.8 µM; activity, negative = inhibition: at the top concentration
Description: NIH Chemical Genomics Center [NCGC]
NIH Molecular Libraries Probe Production centers Network [MLPCN]
Assay Submitter (PI): Paul Liu
Core Binding Factor (CBF) abnormalities are associated with 20-25% of all acute myeloid leukemias (AML), of which 5-10% are further sub classified as acute myelomonocytic leukemia with eosinophilia, also known as M4Eo in the FAB classification scheme. This subtype of leukemia is usually associated with chromosome 16 inversion (p13:q22). Chromosome 16 inversion results in formation of the fusion oncogene CBFB-MYH11, which encodes the fusion protein CBF-beta-SMMHC.
It has been hypothesized that the interference of CBF-beta and RUNX1 binding could have therapeutic implications for patients with CBF mediated leukemias. We developed a CBF-beta and RUNX1 binding assay in AlphaScreenTM format and optimized it for high throughput screening to search for inhibitors. The goal of this project is to screen MLPCN's compound collection (MLSMR) for identifying the inhibitors of the interaction between CBF-beta and RUNX1 proteins as research probes. If these probes work well in the animal models, the ultimate goal of this project is to development a new drug treatment for this disease.
This assay can not be used to assess how apparent inhibitors interfere with protein binding, and whether inhibitors specifically bind to either protein. Disruption of this protein-protein interaction, through any mechanism, is the intended target activity.
The present data set was run to confirm the activity of hits from the primary screen.
NCGC Assay Protocol Summary:
Step, Parameter, Description
(1) Reagent, 3 uL CBFb-His/RUNX1-biotin mix incubated together for 20 minutes at room temperature (30 nM each)
(2) Compound or control, 23 nL compound stock solution
(3) Incubation, 15 minutes at Room temperature
(4) Reagent, 1 uL 50 ng each of beads (Nickel beads and streptavidin beads)
(5) Incubation, 90 minutes at Room temperature
(6) Detection, Excitation=365 nm Emission=440 nm, Envision reader in AlphaScreenTM mode
Keywords: MLSMR, MLPCN, NIH Roadmap, qHTS, NCGC, Core binding factor, CBF, CBF-beta, Acute myeloid leukemia
% is scaled to controls: 0 for no effect and ±100 for the full control effect; potency is read from the fitted curve at half-maximal effect.

Sequence of Runt-related transcription factor 1 (Homo sapiens) + Core-binding factor subunit beta (Homo sapiens) (Q01196 whole entry, looked up): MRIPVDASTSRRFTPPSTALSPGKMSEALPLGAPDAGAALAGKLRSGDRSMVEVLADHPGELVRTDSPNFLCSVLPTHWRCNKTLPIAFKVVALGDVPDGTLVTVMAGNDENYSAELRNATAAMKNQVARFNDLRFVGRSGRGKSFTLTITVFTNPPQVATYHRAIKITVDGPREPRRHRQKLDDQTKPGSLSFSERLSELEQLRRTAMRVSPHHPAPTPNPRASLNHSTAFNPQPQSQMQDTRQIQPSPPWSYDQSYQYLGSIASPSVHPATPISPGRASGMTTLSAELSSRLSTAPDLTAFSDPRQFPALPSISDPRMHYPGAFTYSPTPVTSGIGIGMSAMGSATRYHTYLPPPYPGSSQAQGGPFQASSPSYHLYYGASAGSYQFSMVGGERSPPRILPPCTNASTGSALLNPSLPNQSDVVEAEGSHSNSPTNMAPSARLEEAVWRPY
Sequence of Runt-related transcription factor 1 (Homo sapiens) + Core-binding factor subunit beta (Homo sapiens) (Q13951 whole entry, looked up): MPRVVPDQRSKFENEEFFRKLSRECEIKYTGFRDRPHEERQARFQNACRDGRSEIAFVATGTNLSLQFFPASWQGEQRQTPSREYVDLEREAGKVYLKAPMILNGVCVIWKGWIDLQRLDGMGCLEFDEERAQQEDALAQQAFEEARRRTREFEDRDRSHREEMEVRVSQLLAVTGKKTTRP

SMILES | activity, negative = inhibition | Potency
Cc1ccnn1CC(=O)N/N=C/c1cn[nH]c1-c1ccc(F)cc1 | -5.89% (inactive) | 
CCCCc1cc(=O)oc2c(C)c(OCc3nn[nH]n3)ccc12 | -4.17% (inactive) | 
CSc1ccc(NC(=O)Nc2cc(C)ccn2)cc1 | -4.53% (inactive) | 
C/C(Cc1nnn(-c2cc(C)on2)n1)=N\O | -0.472% (inactive) | 
NC(=S)N/N=C/c1ncc(C(F)(F)F)cc1Cl |  | 25100 nM (active)
CC(=O)c1cc(O)c2ccccc2c1O | -21.8% (inactive) | 
CCOC(=O)N1CCC(NC(=O)CCCC(=O)O)CC1 | 6.93% (inactive) | 
CSc1nc2cc(S(=O)(=O)N3CCCCC3)ccc2s1 | -1.3% (inactive) | 
NNC(=O)c1ccc(COCC(F)(F)C(F)F)cc1 | -1.86% (inactive) | 
CCOC(=O)c1nnn2c1nc(N1CCN(C)CC1)c1ccccc12 | -4.29% (inactive) | 
Cc1cc([N+](=O)[O-])nn1Cc1ccc(C(=O)N/N=C/c2ccc(N(C)C)cc2)cc1 | -10.8% (inactive) | 
Cc1ccc(C[n+]2cc(-c3ccc(Cl)cc3)n3c2CCC3)cc1 | -2.88% (inactive) | 
COc1ccc(/C=N/OC(=O)c2ccc(Cl)cc2)c(Cl)c1OC | -5.17% (inactive) | 
Nc1nc(CCl)nc(Nc2ccc3ccccc3c2)n1 | 3.21% (inactive) | 
Cc1onc(-c2c(F)cccc2Cl)c1C(=O)N1CCSCC1 | -1.82% (inactive) | 
O=C(N/N=C/c1ccncc1)c1cnccn1 | -5.76% (inactive) | 
Cn1cnc(S(=O)(=O)Nc2ccc(OC(F)F)cc2)c1 | 1.32% (inactive) | 
O=C1c2ccccc2C(=O)c2c(Nc3ccc(CCO)cc3)ccc(O)c21 |  | 794 nM (active)
CC(=O)Oc1cc(-c2coc3cc(OC(C)=O)c(OC(C)=O)c(OC(C)=O)c3c2=O)cc(OC(C)=O)c1OC(C)=O |  | 1000 nM (active)

SMILES | activity, negative = inhibition | Potency
COc1ccccc1C1CCN(C(=O)c2ccco2)CC1 | -1.76% (inactive) | 
Cc1ccc(C(=O)/C=C/N(C)C)cn1 | -6.06% (inactive) | 
COc1ccccc1NC(=S)NC1CCCCCCCCCCC1 | -2.75% (inactive) | 
COc1ccc(CCN(C)CCC(=O)Nc2cccc(C)c2)cc1OC | -4.23% (inactive) | 
CC(=O)Nc1ccc(S(=O)(=O)Nc2ccc(C(=O)NCC(=O)O)cc2)cc1 | 4.22% (inactive) | 
CCOc1ccc(N2C(=O)CC(NNc3nc4ccccc4s3)C2=O)cc1 (configuration not stated) | 5.71% (inactive) | 
CCNC(=O)COC(=O)c1cc(S(=O)(=O)N2CCCCC2)ccc1C | -10.6% (inactive) | 
CCOc1cc(/C=N/n2c(C)nnc2C)ccc1O | -4.6% (inactive) | 
Cc1nc(C)c(-c2ccnc(/N=C/NO)n2)s1 | -3.29% (inactive) | 
O=C(O)C1(c2ccccc2)CCN(S(=O)(=O)c2ccc(Cl)s2)CC1 | -0.0237% (inactive) | 
CC(C)(C)N1CCC1C(N)=O (configuration not stated) | 12.6% (inactive) | 
COCCn1c(-c2ccc(Cl)cc2)nc2oc3cc(OC)ccc3c(=O)c2c1=O | -1.81% (inactive) | 
Cc1ccc(NC(=S)Nc2ccccn2)cc1C | -4.63% (inactive) | 
CCc1c(C#N)sc(C(N)=O)c1CC | -3.2% (inactive) | 
CCc1cccc(NC(=O)CCCCCC2NC(=O)NC2C)c1 (configuration not stated) |  | 447 nM (active)
COc1cc(/C=N/NC(=O)c2cncc(Br)c2)cc([N+](=O)[O-])c1O |  | 2820 nM (active)
O=c1cc2c(=O)oc3cc(O)c(O)oc3c2c(O)c1O |  | 447 nM (active)
Cc1cccc(CC(=O)c2c[nH]c3ccccc23)c1 | -8.61% (inactive) | 
c1ccc(-n2ncc3cccnc32)cc1 | 8.29% (inactive) | 

SMILES | activity, negative = inhibition | Potency
CC(C)(NC(=O)c1cc(Cl)c2ccccc2c1O)C(=O)O | -1.91% (inactive) | 
Cc1cc(NC(=O)CN2CCCCC2)n(-c2ccccc2)n1 | 2.06% (inactive) | 
Cc1ccc(S(=O)(=O)NC(=O)Nc2ccc(OC(F)F)cc2)cc1 | -0.722% (inactive) | 
COc1ccc(C(=O)/C=C/Nc2cc(C)ccn2)cc1 | -3.04% (inactive) | 
O=C(CC1NCCNC1=O)NC1Cc2ccccc2C1 (configuration not stated) | 9.2% (inactive) | 
Cc1cccc(NC(=S)N(CCN(C)C)C(C)c2ccccn2)c1 (configuration not stated) |  | 6870 nM (active)
COc1ccc(/C=N/NC(=O)Cn2ccnc2C)cc1OC | -9.74% (inactive) | 
CCCOc1ccc(CSC(=N)N)cc1C(=O)OC | -9.01% (inactive) | 
CCOC(=O)c1c2c([nH]c(=S)c1C#N)CCCC2 | -3.85% (inactive) | 
CC(c1ccccn1)N(CCN(C)C)C(=S)Nc1cccc(F)c1 (configuration not stated) |  | 3440 nM (active)
CC(C)(C)S(=O)(=O)/C(C#N)=C/Nc1ccccn1 | -2.32% (inactive) | 
Brc1ccc(C2Nc3cccc4cccc(c34)N2)o1 |  | 14100 nM (active)
FC(F)(F)c1cccc(-n2c(Cn3nnc4ccccc43)n[nH]c2=S)c1 | 7.14% (inactive) | 
O=C(O)c1cc(O)c2c(c1)[C@H]([C@H]1c3cc(C(=O)O)cc(O)c3C(=O)c3c(O[C@@H]4OC(CO)C(O)C(O)C4O)cccc31)c1cccc(O[C@@H]3OC(CO)C(O)C(O)C3O)c1C2=O (some centres not stated) |  | 562 nM (active)
CC(=O)NCC1(O)CCCC(C)C1 (configuration not stated) | -8.56% (inactive) | 
Nc1ccc(C(=O)C(=O)c2ccc(N)cc2)cc1 | 4.27% (inactive) | 
S=C(N/N=C/c1cccc2ccccc12)Nc1cccc(Cl)c1 | -12.9% (inactive) | 
Cc1cccc(C)c1NC(=S)N1CC(C)OC(C)C1 (configuration not stated) | -4.3% (inactive) | 
COC(=O)CNC(=O)CSc1ccccn1 | 6.43% (inactive) | 
